Source: PubChem (National Center for Advancing Translational Sciences (NCATS))
D2 ag-1 – Beta-Arrestin HTS for Positive Allosteric Modulators of the Human D2 Dopamine Receptor: Agonists; 360,000 compounds, 0.084% hits; activation, % (test concentration not listed); AID 624465, 2012; DiscoveRx PathHunter D2 beta-arrestin, luminescence, 90 min; 100% = 57 uM dopamine signal; D(2) dopamine receptor (Homo sapiens), P14416; in the data active = activation above about 40%; inconclusive = between about 15% and that limit
Target sequence (P14416 whole entry, looked up): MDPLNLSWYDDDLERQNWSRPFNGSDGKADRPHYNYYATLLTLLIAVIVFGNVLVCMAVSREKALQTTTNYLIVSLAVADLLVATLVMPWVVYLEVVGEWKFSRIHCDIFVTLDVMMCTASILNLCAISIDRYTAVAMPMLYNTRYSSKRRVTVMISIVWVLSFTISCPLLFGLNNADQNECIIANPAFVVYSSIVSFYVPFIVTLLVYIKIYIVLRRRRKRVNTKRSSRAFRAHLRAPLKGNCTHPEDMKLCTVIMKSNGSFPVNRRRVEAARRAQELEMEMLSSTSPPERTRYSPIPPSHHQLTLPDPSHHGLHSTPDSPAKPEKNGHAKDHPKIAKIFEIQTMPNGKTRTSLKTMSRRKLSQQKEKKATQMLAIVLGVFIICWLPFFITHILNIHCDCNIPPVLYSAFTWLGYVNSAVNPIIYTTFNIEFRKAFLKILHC
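DiscoveRx PathHunter D2 beta-arrestin cells (2,100/well) attached overnight, then compound-stimulated 90 min at 37 C in HBSS/10 mM HEPES/0.1% Tween-20 buffer; beta-galactosidase complementation read by luminescence after 1 h at ambient temperature. Dopamine 57 uM final (EC100) as control.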
D2 ag-2 – HTS Assay for Allosteric Agonists of the Human D2 Dopamine Receptor: Primary Screen for Agonists. HEK293 T-REx D2 cells, calcium flux agonist mode. activation, % at 2 µM. 340,000 compounds, 0.53% hits;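 active = activation over 3 SD above normal in the single-dose calcium agonist read, cut at about 30% in these data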
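Agonism scored from kinetic calcium signal (1 read/sec, 180 s) following compound pin transfer, after a 10 s baseline. Cells: HEK293 Trex line expressing inducible D2 receptor coupled to calcium, dye-loaded after overnight culture at 30 C.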
D2 antagonist – HTS Assay for Allosteric Antagonists of the Human D2 Dopamine Receptor: Primary Screen for Antagonists; HEK293 TREx D2 cells, calcium flux, dopamine EC80; inhibition, % at 10 µM; 340,000 compounds, 2% hits; in the data active = inhibition above about 30%; inactive = below that, where a call was filed
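Cells plated overnight at 30 C with tetracycline; no-wash calcium dye, 30–90 min RT; 10 s baseline; compound pinned; 180 s read; EC80 dopamine added; another 180 s read.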
D2 PAM-1 – HTS Assay for Positive Allosteric Modulators of the Human D2 Dopamine Receptor: Primary Screen for Potentiators | D(2) dopamine receptor (Homo sapiens), P14416 | HEK293 T-REx D2, calcium flux, EC20 dopamine potentiation | potentiation, % at 10 µM | 340,000 compounds, 0.34% hits | AID 485347, 2010;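 active = potentiation over 3 SD above the plate norm, cut at about 30% in these data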
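Calcium flux readout, no-wash dye, 1 read/s. Inducible HEK293 Trex D2 line, overnight 30 C. Compound alone 180 s (agonist flags), then EC20 dopamine, another 180 s to score potentiation.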
D2 PAM-2 – Beta-Arrestin HTS for Positive Allosteric Modulators of the Human D2 Dopamine Receptor: Potentiators; D(2) dopamine receptor (Homo sapiens), P14416; DiscoveRx D2 beta-arrestin cells, luminescence, 90 min; 100% = 57 uM dopamine signal; potentiation, % (no concentration beside the values); 360,000 compounds, 0.23% hits; AID 624464, 2012; in the data active = potentiation above about 50%; inconclusive = mostly about 30% to 49%
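D2 cells co-treated with compound plus 50 nM dopamine (EC20) for 90 min at 37 deg C to detect potentiation. Beta-arrestin recruitment was read as enzyme-fragment luminescence after 1 h at ambient temperature. Full response was set by 57 uM dopamine.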
Hits are given with their value; 0 = inactive; ? = inconclusive; - = no result shown. Shown are actives, neighbours in structure and some others; about 2.4% of the full set was active somewhere.

SMILES	D2 ag-1	D2 ag-2	D2 antagonist	D2 PAM-1	D2 PAM-2
CN(C)c1ccc(CNC(=O)CN2C(=O)CCn3nc(-c4cn(C)c5ccccc45)cc32)cc1	-	0	-	0	-
Clc1ccc2c(c1)C(N1CCNCC1)=Nc1ccccc1O2	0	0	76	0	0
COc1ccc(/C=C/C(=O)C2CC2)cc1COc1c(C)cccc1C	0	0	0	-	0
Cc1ccc(C)c(N2CCN(CCCc3ccccc3)CC2)c1	0	0	51	0	0
COc1cccc2c1OC1(C)CC2/C(=C(\C)O)C(=O)N1 (configuration not stated)	0	0	51	0	0
COc1ccc(C2CC(c3ccccc3)=NN2C(=O)COC(=O)c2cc(S(=O)(=O)N3CCOCC3)ccc2Cl)cc1 (configuration not stated)	0	0	32	0	0
Cc1nc(C(=O)NCC(=O)c2ccccc2)c(C(F)(F)F)o1	0	0	31.8	0	0
Cc1ccc(SCC(=O)Nc2ccc(C(=O)Nc3ccc(O)cc3)cc2)cc1	0	0	71.8	0	0
O=[N+]([O-])c1ccccc1/C=C/CN1CCCCC1	0	0	36	0	0
Cc1occc1C(=O)N/N=C/c1ccccc1[N+](=O)[O-]	0	0	35	0	0
Clc1cccc(-c2nn3c(Cn4cnc5ccccc54)nnc3s2)c1	0	0	34	0	0
Cc1ccc(/C=N/NC(=O)Cn2nnc(N)n2)cc1	0	0	41	0	0
CCCCn1cc2c(c1-c1ccc(Cl)cc1)c(=O)n(C)c(=O)n2C	-	0	-	0	-
CCOC(=O)N1CCC(N(CCOC)C(=O)Nc2ccc(Cl)cc2)CC1	0	0	0	0	0
Cc1oc(-c2ccc(F)cc2F)nc1CN1CCN(C(=O)c2ccco2)CC1	0	-	-	-	0
Cn1c(=O)c2cn3ncccc3c2n(C)c1=O	-	0	0	0	-
C=CCN(CC=C)CCOc1cccc2ccccc12	0	35.2	0	0	0
CCOc1ccc(N(CC(=O)Nc2ccc3c(c2)OCO3)S(=O)(=O)c2ccccc2)cc1	-	0	-	0	-
CCOC(=O)CCNCC1COc2ccccc2O1 (configuration not stated)	0	0	0	0	0
COc1ccc(C(=O)Nc2ccc(O)c3ccccc23)cc1OC	?	-	-	-	81.9
CCC(Sc1ncccc1C(=O)Oc1ccccc1Cl)C(=O)Nc1ccccc1OC (configuration not stated)	-	0	-	0	-
COc1cc(Nc2nc(SCc3cccc(Cl)c3)nc3ccccc23)cc(OC)c1	-	0	-	0	-
CCC(=O)c1ccccc1OCCN1CCN(CC)CC1	0	0	38	0	0
COc1ccccc1CNC(=O)C1(c2cccs2)CCOCC1	-	0	-	0	-
COc1ccc(-c2cc3nc(C)c(CCC(=O)N4CCN(c5cccc(Cl)c5)CC4)c(C)n3n2)c(OC)c1	-	0	-	0	-
SMILES	D2 ag-1	D2 ag-2	D2 antagonist	D2 PAM-1	D2 PAM-2
N/C(=N\OC(=O)c1ccco1)c1ccccc1	0	0	0	0	?
OC(COc1ccccc1F)CN1CCC(Cc2ccccc2)CC1 (configuration not stated)	0	0	65	0	0
COc1ccc(Cl)cc1NC(=S)NCCc1ccc(S(N)(=O)=O)cc1	0	0	0	0	0
CCOC(=O)Cn1c(=O)oc2cc(S(=O)(=O)N3CCN(c4cccc(C)c4C)CC3)ccc21	-	0	-	0	-
COc1ccccc1-[n+]1c(C)cc(/C=C2\Sc3ccccc3N2C)cc1C	0	88.7	0	0	0
CC1=CCC(C(=O)O)C(C(=O)NC2CCCCC2)C1 (configuration not stated)	0	0	45	0	0
CC1CCN(CCOc2cc(Cl)ccc2Cl)CC1	0	0	72	0	0
CC(C)CN(CCCNC(=O)CC1Oc2ccccc2NC1=O)CC(C)C (configuration not stated)	0	0	0	0	0
C[C@H](NC(=O)N1CCn2c1nc1ccccc12)C(=O)NC1CC1	0	0	67	0	0
O=C1c2ccccc2NC(c2ccccc2)N1NS(=O)(=O)c1ccccc1 (configuration not stated)	0	0	0	0	0
Cc1sc2nc(CSC(C)C(=O)Nc3ccc(C#N)cc3)[nH]c(=O)c2c1C (configuration not stated)	0	0	0	0	0
CC(C)N1CCc2c(sc(NC(=S)NC(=O)c3ccccc3)c2C#N)C1	0	0	0	0	0
CCOc1cccc(NC(=O)C2CC(=O)N(C)C(=Nc3ccc(F)cc3)S2)c1 (configuration not stated)	-	0	-	0	-
COc1ccccc1C(=O)NNC(=O)c1ccc(O)cc1	0	-	-	-	0
CCc1ccc(C(=O)c2cnc3ccc(F)cc3c2S(=O)(=O)c2ccccc2)cc1	-	0	-	0	-
Cc1c(N=c2scc(-c3ccccc3)n2CCO)c(=O)n(-c2ccccc2)n1C	0	0	0	0	0
FC(F)(F)c1cccc(OCCN2CCN(Cc3ccccc3)CC2)c1	0	0	82	0	0
CCc1ccc(CN(C(=O)COc2c(C)cccc2C)C2CCS(=O)(=O)C2)cc1 (configuration not stated)	0	0	0	0	0
CCOC(=O)CCCc1c[nH]c2ccccc12	0	0	0	0	0
COc1ccc(C(=O)NCC(c2ccc3c(c2)OCO3)N2CCOCC2)cc1OC (configuration not stated)	-	0	-	0	-
O=C(CNC(=O)C12CC3CC(CC(C3)C1)C2)N/N=C\c1ccco1	0	0	0	0	79.7
FC(F)Sc1ccc(NC(=S)NCC2CCCCC2)cc1	0	0	31.9	0	0
CC(CN1c2ccccc2Sc2ccccc21)N(C)C (configuration not stated)	0	0	54	0	0
Cc1ccc(S(=O)(=O)N2CCOCC2)cc1NC(=O)CSc1ncccn1	0	0	0	0	0
S=C(NCCN1CCOCC1)Nc1ccc(Cl)cc1	0	0	0	0	0
COc1ccc(Cn2c(C3CCCCC3)nc3c(c(=O)c4ccccc4n3C)c2=O)cc1	0	0	42	0	0
CCC(CC)C(=O)N(c1ccc(F)cc1)C1C=CS(=O)(=O)C1 (configuration not stated)	0	0	73	0	0
CCC(C(=O)Nc1cc(Cl)ccc1OC)c1ccccc1 (configuration not stated)	0	0	0	0	0
Cc1ccc(N2CC(C(=O)N3CCC(C(=O)Nc4cccc(Br)c4)CC3)CC2=O)cc1 (configuration not stated)	0	0	39	0	0
